Measles CPE: protection of cells from measles virus; Measles virus-infected cells, CPE protection, absorbance; protection (pct of control), % at 4 µM; 140,000 compounds, 1.5% hits; AID 841; in the data active means protection mostly above about 24%, no sharp cut-off; inactive means mostly below about 26%
Arbovirus anti: arbovirus infection inhibition; arbovirus infection cell-based antiviral screen; inhibition, % at 10 µM; 200,000 compounds, 0.37% hits; in the data active means inhibition above about 30%
KCC2 mod: modulates chloride dependent transport by human KCC2; 190,000 compounds, 2.2% hits; B-score of Tl+ flux slope (higher = more flux/activation; lower = inhibition) at 10 µM; KCC2 cells, thallium flux FluoZin-2 fluorescence; Q9H2X9; AID 1456;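 active means thallium flux slope and its plate-corrected score both differing from the plate sample mean at a set confidence after two filtering rounds, in either direction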;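 further: slope of fluorescence scaled to starting intensity during 10 to 20 s after thallium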
HSV augment: HSV replication enhancement. HSV replication augmentation in cells, fold increase. maximum fold increase. 220,000 compounds, 0.005% hits; in the data active means maximum fold increase above about 1.5; inconclusive means no clear call, values can overlap the other calls; tested in PC3 cells
ROMK primary: modulators of human ROMK potassium channel; P48048; Tet-inducible ROMK, thallium flux fluorescence; actives lie on both sides; B-score at 10 µM; 130,000 compounds, 2% hits;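 active means signal ratio slope over the read window, or its plate-corrected B-score, at least 3 SD from the plate mean, either direction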;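 further: B-score of the F/F0 ratio slope over 7 to 12 s after thallium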
Target sequence (P48048 whole entry, looked up): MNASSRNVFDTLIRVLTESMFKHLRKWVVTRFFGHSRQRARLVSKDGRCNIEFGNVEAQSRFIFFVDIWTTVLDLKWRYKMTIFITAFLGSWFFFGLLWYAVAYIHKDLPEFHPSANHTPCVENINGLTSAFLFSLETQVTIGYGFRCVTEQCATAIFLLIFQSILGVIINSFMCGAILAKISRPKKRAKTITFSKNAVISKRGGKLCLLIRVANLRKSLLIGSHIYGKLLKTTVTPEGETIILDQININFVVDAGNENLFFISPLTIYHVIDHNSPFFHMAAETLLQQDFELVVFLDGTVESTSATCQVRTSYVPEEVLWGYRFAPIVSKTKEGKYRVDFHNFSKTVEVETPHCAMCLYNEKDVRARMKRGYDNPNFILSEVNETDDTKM
ROMK hit retest: human ROMK channel modulation, retest confirmation. shares compounds with ROMK primary. ROMK thallium flux, fluorescence ratio; stronger effect = lower value. normalized thallium flux (F/F0 slope) at 10 µM. 3,000 compounds, 54% hits;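 active means Flux at 10 µM at least 3 SD below or above vehicle control mean in one or both replicates; inconclusive means no clear call, values can overlap the other calls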
The depositor's hits bear a star; i = inactive; u = inconclusive; x = no result shown. Compounds with a hit are over-represented: about 4% of the library has one in this group of screens.

SMILES | Measles CPE | Arbovirus anti | KCC2 mod | HSV augment | ROMK primary | ROMK hit retest
COCCCn1c(=NC(=O)c2ccncc2)c(C#N)cc2c(=O)n3cccc(C)c3nc21 | 5.2 | -1.8 | -0.0133 | i | x | 0.0597*
O=C1C(Nc2ccc(O)cc2)=C/C(=N/S(=O)(=O)c2cccs2)c2ccccc21 | x | -36.5 | -0.00913 | i | -0.536 | x
COc1cc(/C=N\n2cnnc2)ccc1OCC(=O)Nc1ccc(C)cc1 | 4.7 | 1.6 | 0.618 | i | x | 0.0761
Cc1ccc2oc(=O)n(CCOc3ccccc3)c2c1 | x | 2.4 | -0.552 | i | -3.52* | 0.0575*
O=C(NC(Cc1ccccc1)C(=O)Oc1ccc2c(C(F)(F)F)cc(=O)oc2c1)OCc1ccccc1 (stereo unspecified) | 3.8 | 11.8 | -0.488 | u | -0.566 | x
O=c1[nH]c2ccccc2nc1/C=C(\O)c1cccs1 | x | -9.8 | -0.144 | u | -2.53* | 0.0455*
CCOC(=O)Cn1c(C)[n+](CC(=O)c2ccccc2)c2ccccc21 | x | x | 0.151 | i | x | x
O=c1[nH]c2ccsc2c(=O)n1CCO | x | x | 0.0453 | i | x | x
Cc1cccc2c3nc4ccccc4nc3n(CCCN3C(=O)c4ccccc4C3=O)c12 | 7.8 | -3.4 | 0.171 | x | x | 0.0651*
COC(=O)CCN(C(=O)c1ccc([N+](=O)[O-])cc1)c1ccccn1 | x | x | 0.374 | i | 0.622 | x
Cc1ccc(NC(=O)COC(=O)CCc2ccc(S(=O)(=O)N3CCOCC3)cc2)cc1F | x | 9.6 | 1.3 | i | -0.13 | x
CCc1ccc(CNC(=O)c2cc3c(C)nc4ccccc4c3o2)cc1 | 6.2 | -27.6 | -0.0479 | i | x | 0.0707
O/N=C1\CCCc2oc3c(c21)CCCC3 | 5.5 | 5.5 | x | i | x | 0.0644*
N=C1/C(=C\c2coc3ccccc3c2=O)C(=O)N=C2SC=CN12 | x | x | x | u | x | 0.0377*
COc1ccc2c(C#N)c3ccccn3c2c1 | x | -8.6 | -1.66 | i | -3.07* | 0.045*
Cc1cc(C)nc(/N=C2\NC(=O)CC(C(=O)O)N2c2ccc(Cl)cc2)n1 (stereo unspecified) | 8.5 | -0.3 | -0.417 | i | x | 0.0819
Cc1c(CCOC(=O)C23CC4CC(CC(C)(C4)C2)C3)sc[n+]1CC(=O)c1ccccc1 | x | -30.4 | 0.865 | i | -5.88* | 0.0599*
COc1ccc2[nH]c(-c3cccc(F)c3)cc(=O)c2c1 | 3.4 | -11.2 | -1.61 | i | 4.03* | 0.0948
CSC1=NSC2=NC(=O)/C(=C/c3coc4ccc(O)cc4c3=O)C(=N)N12 | 7.1 | -13.1 | i | u | x | x
CC(=O)NCCn1c(SCC(=O)NCc2ccco2)nc2ccccc2c1=O | 23.3 | 4.2 | 2.76 | i | x | x
O=C1CC(=O)C(n2cncn2)C(c2ccc(Cl)cc2)C1 (stereo unspecified) | 35.4 | 3.0 | 1.32 | i | x | 0.0809
COc1ccc(-c2csc(NC(=O)c3ccccc3NS(=O)(=O)c3ccc(C)cc3)n2)cc1 | 7.7 | -2.0 | -4.02 | x | x | x
CCOC(=O)c1cc(-c2ccc(Cl)cc2)nc2c1c(=O)[nH]c(=O)n2CCOC | x | -1.4 | 0.186 | i | 0.0945 | x
Cc1oc(-c2cc(F)ccc2F)nc1CN1CCN(c2ncnc3ccccc23)CC1 | x | 19.5 | -0.846 | i | -0.00457 | x
CC(C)NC(=O)COC(=O)c1cc(F)c(F)cc1Cl | 19.9 | 2.9 | x | i | -0.25 | x
SMILES | Measles CPE | Arbovirus anti | KCC2 mod | HSV augment | ROMK primary | ROMK hit retest
COc1ccccc1C1NC=C([N+](=O)[O-])C=C1[N+](=O)[O-] (stereo unspecified) | 8.6 | -3.2 | -3.52 | i | x | 0.0513*
COc1cccc(/C=C(/C#N)c2ccc(Cl)cc2)c1OCc1cccc(C(=O)O)c1 | x | 9.2 | -2.25 | i | 2.38* | 0.0784
CNc1nnc(Sc2ncccc2[N+](=O)[O-])s1 | x | x | -0.28 | i | x | x
Cc1cccc(S(=O)(=O)Nc2ccc(-c3nc4ccc(C)cc4s3)cc2)c1 | 23.2 | 4.9 | 0.371 | i | x | 0.0787
Cc1ccc2c(N)c(C#N)sc2n1 | 20.5 | 6.6 | 0.508 | i | 3.42* | 0.0809
CC(=O)c1ccc(Nc2cc(C)nc3c(C)cccc23)cc1 | x | -22.1 | -1.58 | i | 4.23* | 0.0871
c1ccc(-c2c(-c3ccccc3)n(Cc3ccco3)c3ncnc(NCCCn4ccnc4)c23)cc1 | 1.6 | -45.9 | x | i | -3.91* | u
